# An excerpt weighted towards active compounds, which were near 4.2% of everything screened.
# TRPV1 potentiator – enhances activation of the human vanilloid receptor TRPV1; Q8NER1; TRPV1-expressing cells, Fluo-8 calcium influx, capsaicin EC20 potentiation; potentiation, % at 8.33 µM; 320,000 tested, 0.02% active; in the data active = potentiation above about 80%; inconclusive = between about 30% and that limit; note: 0% is about no effect
#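 Fluo-8 calcium influx in TRPV1-expressing cells, kinetic read (ex 480/em 520 nm). Compound added and read 3 min for agonist activity, followed by capsaicin at EC20 final and 2 min further read for enhancement.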
# TRPV1 agonist – human TRPV1 agonism; Q8NER1; AID 540275; 320,000 tested, 0.19% active; TRPV1-expressing cells, Fluo-8 calcium influx, agonist mode; activation, % at 8.33 µM; in the data active = activation above about 80%; inconclusive = between about 30% and that limit; note: 0% is about no effect
#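 Fluo-8 calcium influx in TRPV1-expressing cells, kinetic read (ex 480/em 520 nm). Compound added and read 3 min for agonist activity, followed by capsaicin at EC20 final and 2 min further read for enhancement.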
# D1 potentiator – human D1 dopamine receptor positive modulation; P21728; HEK293 TREx D1 cells, calcium flux, dopamine EC20 potentiation; potentiation, % at 10 µM; 360,000 tested, 0.036% active; AID 504651; in the data active = potentiation above about 30%; note: 0% is about no effect
# Target sequence (P21728 whole entry, looked up): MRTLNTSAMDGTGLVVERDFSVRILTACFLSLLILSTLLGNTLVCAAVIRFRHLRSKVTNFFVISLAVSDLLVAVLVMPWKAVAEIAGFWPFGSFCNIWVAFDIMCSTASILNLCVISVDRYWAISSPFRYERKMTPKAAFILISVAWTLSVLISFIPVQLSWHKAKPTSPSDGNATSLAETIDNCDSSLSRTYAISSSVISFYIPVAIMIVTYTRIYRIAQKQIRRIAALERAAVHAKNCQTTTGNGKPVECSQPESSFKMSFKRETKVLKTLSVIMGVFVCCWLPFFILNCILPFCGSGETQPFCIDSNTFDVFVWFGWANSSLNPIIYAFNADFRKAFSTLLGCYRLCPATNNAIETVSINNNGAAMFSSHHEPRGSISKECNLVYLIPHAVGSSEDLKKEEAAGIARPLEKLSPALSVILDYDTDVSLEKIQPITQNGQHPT
# D1 antag – blocks dopamine activation of the human D1 receptor. HEK293 TREx D1 cells, calcium flux, dopamine EC80; active compounds read low. 360,000 tested, 3.2% active. P21728. AID 504652. activity change, negative = inhibition, % at 10 µM; in the data active = activity change below about -30%; note: % is set by controls: 0 for no effect and ±100 for the full control effect
#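 Calcium flux readout: force-coupled, inducible Hek293 Trex D1 line, cells induced overnight at 30 C with tetracycline, dye-loaded 30–90 min at RT. Antagonism scored against EC80 dopamine challenge given 180 s after compound.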
# D1 ag – agonists of human D1 dopamine receptor | P21728 | HEK293 T-REx D1 cells, calcium flux, agonist mode | activation, % at 2 µM | 360,000 tested, 1% active | AID 504660; in the data active = activation above about 30%; note: 0% is about no effect
#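 Agonism was scored from calcium flux recorded over 180 s (1 read/s) after pintool compound addition, following a 10-cycle baseline. Cells were inducible force-coupled HEK293 TREx D1, plated overnight at 30 C and loaded with no-wash calcium dye.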
# * marks the source's active call; other numbers are inactive results; ? = inconclusive; · = no result given.
SMILES,TRPV1 potentiator,TRPV1 agonist,D1 potentiator,D1 antag,D1 ag
CCc1ccc(N2C(=O)CSC23C(=O)N(Cc2cccc(OC)c2)c2ccccc23)cc1 (stereo unspecified),·,·,0,13,12
COc1ccccc1CNC(=O)CCCc1nnc2n(CC(C)C)c(=O)c3sccc3n12,·,·,2,14,2
O=C(Nc1cccnc1)c1cc2c(ccc3ccccc32)o1,-19,?,-1,-14,0
CC1/C(=N/O)C(CN(C)C)C2CC1C2(C)C (stereo unspecified),6,2,-1,-1,7
Fc1ccc(CCNC(=S)Nc2ccc(F)c(Cl)c2)cc1,-7,23,-2,-32*,13
COc1ccc(NS(=O)(=O)c2ccc(N3CCCC3)c(NC(=S)Nc3ccc(SC(F)F)cc3)c2)cc1,3,-7,-4,-42*,13
COc1cc(Br)c(CN2C(=O)NC3(CCCCCC3)C2=O)cc1OC,-2,-1,-6,6,16
CCc1ccc(N(C(=O)c2csnn2)C(C(=O)NC(C)(C)CC)c2ccccn2)cc1 (stereo unspecified),-13,15,-5,-66*,1
CN(C)c1ccc(C(CNS(=O)(=O)c2ccc(F)cc2)N2CCCC2)cc1 (stereo unspecified),·,·,6,7,59*
COc1ccc(CNC(=S)Nc2cccc(F)c2)cc1,-7,88*,-4,1,7
O=C(O)c1ccc(Cn2nnc3sc4c(c3c2=O)CCCC4)cc1,7,-4,1,-30*,2
O=C(N/N=C\c1ccc(Cl)s1)c1ccc(Cn2cccn2)o1,-23,?,1,-7,-2
CCCC(=O)Nc1nnc(S(=O)(=O)N(C)Cc2ccc(Cl)cc2)s1,·,·,0,0,1
Cc1nc(CN(C)C(=O)c2cc(COc3ccc4ncccc4c3)on2)cs1,-2,5,-2,-37*,16
CC(Oc1ccc(Cl)cc1Cl)C(=O)Nc1ccc(N2CCN(C)CC2)cc1 (stereo unspecified),3,2,-16,-60*,10
COc1ccc(Br)cc1CNC(=O)c1cnc2sc(N3CCC(C)CC3)nn2c1=O,·,·,1,-19,1
Cn1cc([N+](=O)[O-])cc1-c1nc2ccccc2n1C,18,-2,-3,-34*,3
CCOc1ccc(CCNC(=O)c2cccc(-n3c(C)nc4cccnc43)c2C)cc1,·,·,1,0,1
Cc1cc(C(=O)N2CCC(Cc3ccccc3)CC2)ccc1[N+](=O)[O-],-10,22,-2,-32*,1
COc1ccccc1CNC(=O)CCCn1c(=O)c2ccccc2n(CC(=O)Nc2c(C)cc(C)cc2C)c1=O,·,·,-2,-2,1
Cc1cc(=O)oc(C)c1C(=O)OC(C(=O)c1ccccc1)c1ccccc1 (stereo unspecified),-5,20,-4,-42*,1
CCNc1c(NS(=O)(=O)c2ccc(Br)s2)c(=O)oc2ccccc12,13,-2,-3,-41*,-3
O=C(NNc1ccc([N+](=O)[O-])cc1)c1ccccc1Cl,6,14,-4,-52*,9
CC(C)CC(=O)OC1C(N2CCOCC2)c2c(ccc(/C=C/C(=O)N3CCOCC3)c2O)OC1(C)C (stereo unspecified),-2,81*,-2,-18,3
CNc1nc2cc([N+](=O)[O-])c([N+](=O)[O-])cc2nc1NC,?,-1,-18,-14,39*
SMILES,TRPV1 potentiator,TRPV1 agonist,D1 potentiator,D1 antag,D1 ag
CC(NC(=O)Nc1cccc(Cl)c1)C(c1cccs1)N1CCCC1 (stereo unspecified),-28,26,-4,34,113*
CCc1ccccc1NC(=O)CCCn1c(=O)c2cccn2c2ccccc21,·,·,-5,7,5
Cc1ccc(-c2cn3c(n2)SCC3)cc1,-8,-1,-3,27,-2
COc1ccc(C)cc1NC(=O)c1cnc2ccc(C)cn2c1=O,·,·,-1,11,-1
CC(=O)c1ccc(N2CCN(S(=O)(=O)c3cc(-c4onc(C)c4C)ccc3C)CC2)cc1,·,·,-5,3,2
C#CCNC(=O)C1=C[C@@H](c2ccc(Br)cc2)C[C@@H](OCc2ccc(CO)cc2)O1,-18,-3,-4,-31*,-5
Cc1ccc(-n2ncc3c(NCCCc4ccccc4)ncnc32)cc1C,·,·,-2,-17,3

# Screens (PubChem)
